ChEMBL document CHEMBL2218924, “A broad activity screen in support of a chemogenomic map for kinase signalling research and drug discovery” (Biochem J, 2013)

Columns and labels:
[1] = target: Serine/threonine-protein kinase WNK2 (Homo sapiens) (UniProt Q9Y3S1); details: at 10 µM
[2] = target: Serine/threonine-protein kinase WNK3 (Homo sapiens) (UniProt Q9BYP7); details: at 1 µM
[3] = target: Serine/threonine-protein kinase WNK3 (Homo sapiens) (UniProt Q9BYP7); details: at 10 µM
[4] = target: Tyrosine-protein kinase Yes (Homo sapiens) (UniProt P07947); details: at 1 µM
Tyrosine-protein kinase Yes (Homo sapiens), sequence (P07947 2-543 limits assumed): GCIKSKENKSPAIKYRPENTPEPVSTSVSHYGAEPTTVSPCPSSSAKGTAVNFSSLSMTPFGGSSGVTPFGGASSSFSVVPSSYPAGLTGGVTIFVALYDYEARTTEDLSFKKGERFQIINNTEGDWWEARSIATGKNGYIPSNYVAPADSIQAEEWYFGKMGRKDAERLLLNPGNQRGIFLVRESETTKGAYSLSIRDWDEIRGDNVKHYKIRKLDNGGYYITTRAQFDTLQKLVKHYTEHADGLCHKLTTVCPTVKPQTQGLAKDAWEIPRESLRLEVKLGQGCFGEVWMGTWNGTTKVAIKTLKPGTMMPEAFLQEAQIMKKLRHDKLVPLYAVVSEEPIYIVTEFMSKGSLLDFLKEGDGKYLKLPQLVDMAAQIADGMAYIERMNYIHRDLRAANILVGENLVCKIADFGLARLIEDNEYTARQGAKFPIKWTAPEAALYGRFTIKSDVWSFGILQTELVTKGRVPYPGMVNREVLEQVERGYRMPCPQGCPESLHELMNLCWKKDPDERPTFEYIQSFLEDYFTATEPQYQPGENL

[5] = target: Tyrosine-protein kinase Yes (Homo sapiens) (UniProt P07947); details: at 10 µM
[6] = target: RAF proto-oncogene serine/threonine-protein kinase (Homo sapiens) (UniProt P04049); details: at 1 µM
[7] = target: RAF proto-oncogene serine/threonine-protein kinase (Homo sapiens) (UniProt P04049); details: at 10 µM
[8] = target: T1, Tyrosine-protein kinase ZAP-70 (Homo sapiens) (UniProt P43403); details: at 1 µM
T1 sequence (whole entry): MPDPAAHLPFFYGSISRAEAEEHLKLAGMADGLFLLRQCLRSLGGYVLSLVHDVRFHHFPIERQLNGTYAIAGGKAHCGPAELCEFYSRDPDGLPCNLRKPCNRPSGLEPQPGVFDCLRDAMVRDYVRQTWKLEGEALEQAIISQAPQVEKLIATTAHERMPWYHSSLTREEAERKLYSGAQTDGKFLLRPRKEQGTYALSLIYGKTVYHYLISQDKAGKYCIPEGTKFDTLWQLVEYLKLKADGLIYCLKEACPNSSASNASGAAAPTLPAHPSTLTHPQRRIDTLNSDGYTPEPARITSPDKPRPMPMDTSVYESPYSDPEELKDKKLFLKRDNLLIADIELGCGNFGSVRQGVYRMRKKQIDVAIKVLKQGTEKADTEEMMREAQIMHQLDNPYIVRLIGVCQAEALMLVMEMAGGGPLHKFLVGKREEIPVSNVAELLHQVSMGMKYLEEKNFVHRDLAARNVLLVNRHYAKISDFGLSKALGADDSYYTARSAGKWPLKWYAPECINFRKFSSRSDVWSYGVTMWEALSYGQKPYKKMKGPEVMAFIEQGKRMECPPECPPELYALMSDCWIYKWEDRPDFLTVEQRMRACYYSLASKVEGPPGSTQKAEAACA

[9] = target: Death-associated protein kinase 3 (Homo sapiens) (UniProt O43293); details: at 1 µM
Death-associated protein kinase 3 (Homo sapiens), sequence (O43293 whole entry, looked up): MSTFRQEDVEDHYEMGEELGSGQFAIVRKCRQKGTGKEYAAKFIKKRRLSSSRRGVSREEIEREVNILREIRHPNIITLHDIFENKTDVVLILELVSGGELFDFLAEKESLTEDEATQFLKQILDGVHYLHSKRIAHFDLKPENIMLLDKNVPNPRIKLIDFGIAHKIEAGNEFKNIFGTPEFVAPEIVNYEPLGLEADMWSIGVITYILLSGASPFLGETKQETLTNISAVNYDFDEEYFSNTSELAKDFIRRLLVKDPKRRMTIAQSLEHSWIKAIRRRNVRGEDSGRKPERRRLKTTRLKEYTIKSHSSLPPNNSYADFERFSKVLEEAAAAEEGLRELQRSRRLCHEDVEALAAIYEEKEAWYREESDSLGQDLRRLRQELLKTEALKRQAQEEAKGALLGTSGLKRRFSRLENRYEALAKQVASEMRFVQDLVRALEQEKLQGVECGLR

[10] = target: Death-associated protein kinase 3 (Homo sapiens) (UniProt O43293); details: at 10 µM

Serine/threonine-protein kinase WNK2 (Homo sapiens), sequence (Q9Y3S1 whole entry): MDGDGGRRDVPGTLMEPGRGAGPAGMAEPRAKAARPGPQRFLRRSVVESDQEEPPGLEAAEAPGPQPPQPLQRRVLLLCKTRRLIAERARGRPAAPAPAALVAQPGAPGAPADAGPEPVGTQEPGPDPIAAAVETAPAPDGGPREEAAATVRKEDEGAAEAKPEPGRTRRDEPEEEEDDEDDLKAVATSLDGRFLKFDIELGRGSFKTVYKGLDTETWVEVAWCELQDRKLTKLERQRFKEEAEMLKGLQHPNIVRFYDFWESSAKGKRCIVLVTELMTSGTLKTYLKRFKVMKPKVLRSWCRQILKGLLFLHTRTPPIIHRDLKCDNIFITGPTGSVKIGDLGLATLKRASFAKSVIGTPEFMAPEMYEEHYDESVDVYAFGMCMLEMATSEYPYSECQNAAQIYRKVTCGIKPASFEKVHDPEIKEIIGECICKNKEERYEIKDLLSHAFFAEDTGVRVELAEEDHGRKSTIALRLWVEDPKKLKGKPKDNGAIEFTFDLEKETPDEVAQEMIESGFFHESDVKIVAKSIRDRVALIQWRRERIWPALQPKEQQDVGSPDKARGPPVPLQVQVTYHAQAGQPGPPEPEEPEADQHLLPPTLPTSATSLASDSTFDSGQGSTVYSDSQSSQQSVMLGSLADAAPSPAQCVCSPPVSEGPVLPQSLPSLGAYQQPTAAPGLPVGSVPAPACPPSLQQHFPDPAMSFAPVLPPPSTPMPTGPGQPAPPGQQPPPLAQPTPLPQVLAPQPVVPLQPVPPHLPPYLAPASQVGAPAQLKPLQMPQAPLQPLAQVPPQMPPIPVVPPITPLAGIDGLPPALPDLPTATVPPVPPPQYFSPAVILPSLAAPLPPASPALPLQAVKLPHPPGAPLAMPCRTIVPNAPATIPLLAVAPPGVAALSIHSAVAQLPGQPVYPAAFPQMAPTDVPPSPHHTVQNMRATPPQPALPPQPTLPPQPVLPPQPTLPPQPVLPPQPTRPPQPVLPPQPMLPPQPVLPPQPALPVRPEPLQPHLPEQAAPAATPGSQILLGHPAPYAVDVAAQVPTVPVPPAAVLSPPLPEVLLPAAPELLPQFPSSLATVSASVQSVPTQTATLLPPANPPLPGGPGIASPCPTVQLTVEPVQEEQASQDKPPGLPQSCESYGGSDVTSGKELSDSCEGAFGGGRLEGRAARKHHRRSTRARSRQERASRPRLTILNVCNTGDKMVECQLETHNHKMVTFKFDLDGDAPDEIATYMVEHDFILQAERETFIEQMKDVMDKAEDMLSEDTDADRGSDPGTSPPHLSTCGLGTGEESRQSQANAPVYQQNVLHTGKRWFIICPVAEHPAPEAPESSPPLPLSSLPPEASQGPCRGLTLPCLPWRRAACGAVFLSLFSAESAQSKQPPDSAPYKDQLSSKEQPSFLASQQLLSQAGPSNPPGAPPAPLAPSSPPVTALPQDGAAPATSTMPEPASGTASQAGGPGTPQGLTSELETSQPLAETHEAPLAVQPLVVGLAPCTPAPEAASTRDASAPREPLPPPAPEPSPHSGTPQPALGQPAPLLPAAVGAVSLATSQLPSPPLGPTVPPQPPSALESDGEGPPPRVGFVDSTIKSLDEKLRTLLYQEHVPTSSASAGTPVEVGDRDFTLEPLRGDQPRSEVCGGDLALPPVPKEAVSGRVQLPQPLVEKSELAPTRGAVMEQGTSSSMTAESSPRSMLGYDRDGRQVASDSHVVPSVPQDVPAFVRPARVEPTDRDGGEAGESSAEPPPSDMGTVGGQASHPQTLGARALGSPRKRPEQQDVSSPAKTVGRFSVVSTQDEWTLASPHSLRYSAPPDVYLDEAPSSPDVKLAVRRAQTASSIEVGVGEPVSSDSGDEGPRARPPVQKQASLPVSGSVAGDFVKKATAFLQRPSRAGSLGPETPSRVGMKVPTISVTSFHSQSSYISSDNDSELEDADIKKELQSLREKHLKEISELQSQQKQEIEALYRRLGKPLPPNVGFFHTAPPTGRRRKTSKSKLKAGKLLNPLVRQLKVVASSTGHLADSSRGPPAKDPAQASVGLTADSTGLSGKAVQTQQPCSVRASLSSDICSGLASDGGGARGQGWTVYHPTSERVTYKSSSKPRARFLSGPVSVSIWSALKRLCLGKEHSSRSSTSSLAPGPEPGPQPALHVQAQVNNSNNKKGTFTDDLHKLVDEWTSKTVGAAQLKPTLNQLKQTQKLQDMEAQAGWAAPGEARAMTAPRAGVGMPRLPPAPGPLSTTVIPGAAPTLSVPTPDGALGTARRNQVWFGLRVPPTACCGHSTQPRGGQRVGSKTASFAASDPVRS
Serine/threonine-protein kinase WNK3 (Homo sapiens), sequence (Q9BYP7 whole entry): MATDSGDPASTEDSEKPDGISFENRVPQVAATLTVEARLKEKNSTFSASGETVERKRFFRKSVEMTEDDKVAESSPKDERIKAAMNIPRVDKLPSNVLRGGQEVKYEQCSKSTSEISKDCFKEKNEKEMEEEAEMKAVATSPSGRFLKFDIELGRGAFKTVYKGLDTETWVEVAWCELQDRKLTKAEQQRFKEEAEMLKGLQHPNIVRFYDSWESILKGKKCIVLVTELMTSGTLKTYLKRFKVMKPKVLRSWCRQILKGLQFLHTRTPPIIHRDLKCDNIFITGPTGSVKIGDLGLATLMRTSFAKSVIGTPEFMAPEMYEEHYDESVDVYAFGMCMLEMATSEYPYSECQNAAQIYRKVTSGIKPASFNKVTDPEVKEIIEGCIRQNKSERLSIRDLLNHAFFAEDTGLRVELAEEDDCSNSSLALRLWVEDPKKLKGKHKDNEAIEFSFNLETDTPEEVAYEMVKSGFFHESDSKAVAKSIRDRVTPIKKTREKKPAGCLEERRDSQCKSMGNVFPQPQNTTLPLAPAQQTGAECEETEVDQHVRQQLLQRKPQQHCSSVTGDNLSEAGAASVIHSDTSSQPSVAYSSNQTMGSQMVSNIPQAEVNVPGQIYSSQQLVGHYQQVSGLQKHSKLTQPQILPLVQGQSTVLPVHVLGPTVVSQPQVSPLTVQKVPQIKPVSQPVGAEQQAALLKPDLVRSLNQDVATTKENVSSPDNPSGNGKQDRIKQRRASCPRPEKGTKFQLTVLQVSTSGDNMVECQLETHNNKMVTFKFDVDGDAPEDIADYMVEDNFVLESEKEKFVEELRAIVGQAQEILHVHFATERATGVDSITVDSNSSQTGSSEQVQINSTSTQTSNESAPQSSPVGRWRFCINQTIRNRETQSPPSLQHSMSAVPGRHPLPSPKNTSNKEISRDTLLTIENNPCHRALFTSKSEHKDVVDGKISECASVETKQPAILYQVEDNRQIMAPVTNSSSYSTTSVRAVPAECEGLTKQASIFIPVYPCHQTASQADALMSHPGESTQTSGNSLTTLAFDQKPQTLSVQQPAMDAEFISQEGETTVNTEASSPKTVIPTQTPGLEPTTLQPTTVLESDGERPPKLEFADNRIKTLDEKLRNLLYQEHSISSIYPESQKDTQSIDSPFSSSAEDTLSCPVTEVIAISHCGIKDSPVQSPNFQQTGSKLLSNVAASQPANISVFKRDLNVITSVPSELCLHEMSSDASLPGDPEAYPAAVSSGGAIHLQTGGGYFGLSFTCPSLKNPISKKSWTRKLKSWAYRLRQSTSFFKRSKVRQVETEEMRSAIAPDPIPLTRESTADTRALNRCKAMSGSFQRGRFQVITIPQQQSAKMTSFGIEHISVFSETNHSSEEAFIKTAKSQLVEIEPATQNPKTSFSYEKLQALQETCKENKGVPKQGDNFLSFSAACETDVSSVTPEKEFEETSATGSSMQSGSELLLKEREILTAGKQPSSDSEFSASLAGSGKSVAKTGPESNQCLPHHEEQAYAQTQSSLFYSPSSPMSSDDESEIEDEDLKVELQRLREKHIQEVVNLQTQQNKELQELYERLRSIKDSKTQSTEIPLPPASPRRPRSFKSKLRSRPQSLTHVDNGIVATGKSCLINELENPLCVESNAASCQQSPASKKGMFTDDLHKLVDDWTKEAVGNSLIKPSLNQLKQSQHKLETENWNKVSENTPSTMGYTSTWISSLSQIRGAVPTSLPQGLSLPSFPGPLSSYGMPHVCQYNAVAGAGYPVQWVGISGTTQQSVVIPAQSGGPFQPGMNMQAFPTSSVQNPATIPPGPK

Row | SMILES | residual activity [1] [%] | residual activity [2] | residual activity [3] [%] | residual activity [4] [%] | residual activity [5] [%] | residual activity [6] [%] | residual activity [7] [%] | residual activity [8] [%] | residual activity [9] [%] | residual activity [10] [%]
1 | Nc1nc(Nc2ccc(S(N)(=O)=O)cc2)nn1C(=O)c1c(F)cccc1F | 82 | 100% (inactive) | 80 | 50 | 4 | 79 | 26 | – | – | –
2 | COc1cc2nccc(Oc3ccc(NC(=O)Nc4cc(C)on4)c(Cl)c3)c2cc1OC | 54 | 58% (inactive) | 62 | 30 | 6 | 0 | 1 | 123 | 82 | –
3 | Cn1sc(=O)n(Cc2ccccc2)c1=O | 88 | 99% (inactive) | 79 | – | – | 71 | 73 | 98 | 87 | 97
4 | Oc1cccc(-c2nc(N3CCOCC3)c3oc4ncccc4c3n2)c1 | 93 | 119% (inactive) | – | – | 93 | 81 | 91 | – | – | –
5 | O=C(O)/C=C/c1cc(Br)c(Br)c(Br)c1Br | 89 | 108% (inactive) | 94 | – | 96 | 81 | 49 | 108 | 100 | 75
6 | N#Cc1c(NC(=O)c2cccc3ccccc23)sc2c1CCCC2 | 95 | – | 84 | 129 | – | 91 | 78 | – | – | –
7 | COc1cc2c(cc1OC)-c1n[nH]c(Nc3cccc(F)c3)c1C2 | 46 | – | 59 | 17 | 1 | 64 | 54 | – | 73 | 98
8 | COc1ccc(COc2ccc(Cc3cnc(N)nc3N)cc2OC)cc1 | 75 | – | – | – | – | – | – | – | – | –
9 | COc1cc2nccc(Oc3ccc(NC(=S)NC(=O)c4ccccc4C)cc3)c2cc1OC | 43 | 82% (inactive) | 49 | 15 | 3 | 65 | 73 | 94 | – | –
10 | CC(C)(C)n1nc(Cc2cccc3ccccc23)c2c(N)ncnc21 | 66 | 95% (inactive) | 72 | 5 | 0 | 27 | 3 | 97 | 99 | 113
11 | O=c1cc(N2CCOCC2)oc2c1ccc1ccccc12 | 84 | 103% (inactive) | 92 | 103 | 95 | 83 | 89 | – | 105 | 85
12 | Nc1ncnc2c1cnn2-c1ccccc1 | 91 | 99% (inactive) | 92 | – | 92 | – | – | 98 | 92 | –
13 | c1ccc(-c2cnc(Nc3ccc(OCCN4CCCC4)cc3)s2)cc1 | 80 | 114% (inactive) | 100 | 32 | 3 | – | – | – | – | –
14 | O=C1NC(=O)c2c1c1c3ccccc3[nH]c1n1cncc21 | 43 | 74% (inactive) | 45 | 90 | 59 | 68 | 60 | 97 | 27 | 30
15 | NC(=O)c1ccc(-c2nc(-c3ccc4c(c3)OCCO4)c(-c3ccccn3)[nH]2)cc1 | 96 | 123% (inactive) | 98 | – | – | 85 | 55 | 88 | – | –
16 | COc1ccc2c(c1)c(C1=C(c3c[nH]c4ccccc34)C(=O)NC1=O)cn2CCCN(C)C | 68 | 105% (inactive) | 77 | 75 | 20 | 81 | – | 99 | 61 | 27
17 | CN(C)S(=O)(=O)c1ccc2c(c1)/C(=C/c1cc3c([nH]1)CCCC3)C(=O)N2 | 89 | 100% (inactive) | 89 | 12 | 6 | 91 | 91 | 114 | 94 | 100
18 | NC(=O)Nc1sc(-c2ccc(F)cc2)cc1C(N)=O | 68 | 81% (inactive) | 75 | 38 | 4 | 54 | 19 | 96 | 85 | 50
19 | O=C(CCCc1ccc(-c2ccccc2F)cc1)Nc1ccc(O)cc1 | 88 | 94% (inactive) | 91 | – | – | 81 | 85 | 109 | 98 | 98
20 | CC(C)[C@H](CO)Nc1nc(Nc2cc(N)cc(Cl)c2)c2ncn(C(C)C)c2n1 | 40 | 88% (inactive) | 37 | 5 | 0 | 59 | 17 | 98 | 95 | 84
21 | CCCC(=O)Oc1ccc2[nH]c(C(=O)c3cc4ccccc4[nH]3)cc2c1 | 75 | 102% (inactive) | 85 | 104 | 90 | 82 | 93 | – | 89 | –
22 | O=C(c1cc2cc(O)ccc2[nH]1)c1cc2cc(O)ccc2[nH]1 | 35 | – | 44 | 6 | 0 | 76 | 72 | 127 | – | 49
23 | N#C/C(=C1/Nc2ccccc2S1)c1ccnc(NCCc2cccnc2)n1 | 28 | 73% (inactive) | 39 | 113 | 48 | – | – | – | – | 76
24 | Nc1ncnc2c1c(-c1ccc(Oc3ccccc3)cc1)cn2C1CCCC1 | 42 | 91% (inactive) | 52 | 0 | 0 | 44 | 18 | 102 | 103 | 112
